Assay [1] in a line: qHTS for Inhibitors of Plasmodium falciparum (CP250) proliferation (AID 504320).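 Further: plate controls were DMSO vehicle for no effect and 0.29 µM artemisinin control for full effect.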 In a few lines: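 Parasite growth measured as SYBR Green DNA fluorescence (ex 485, em 535 nm) after overnight lysis following 72 h culture at 37 °C, 0.3% parasitemia, 2.5% hematocrit. Values normalized against DMSO and 0.29 uM artemisinin controls, with plate-stack correction.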
For orientation: In qHTS, concentration-response curves come from the screen itself.

Assay [2] concerns the target Atrial natriuretic peptide receptor 1 (Homo sapiens) (UniProt P16066). The assay can be described thus: Natriuretic polypeptide receptor (hNpr1) antagonism - Pilot CMLD screen (AID 1347052; calls by dose curve;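 further: HEK293 cells with hNpr1 stimulated by hNppA peptide at 0.1 nM; cGMP level read as GloSensor luciferase luminescence after agonist stimulation; series mostly up to about 9.2 µM; on the % scale 0 is the no-effect control and ±100 the full control effect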).
A short description of assay [3]: Confirmation and Secondary Assay for Modulators of Hemoglobin Beta Chain Splicing at IVS2 654 locus (AID 910).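 Further: per-well total GFP intensity by laser scanning cytometry after 2-day treatment; % of control where 0% means no effect.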 In a few lines:
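HeLa cells stably carrying EGFP interrupted by mutant beta-globin IVS2-654 intron (CMV-driven) were treated with compound for 2 days at 37C; corrected splicing was scored as total peak GFP intensity per well (488 nm excitation, 500-520 nm emission).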

In assay [4] the target is ATP-dependent DNA helicase Q1 (Homo sapiens) (UniProt P46063). The assay can be described thus: qHTS Validation Assay for Inhibitors of RecQ-Like Dna Helicase 1 (RECQ1) (AID 2353).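 Further: plate controls were DMSO vehicle for no effect and enzyme-free control for full effect.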 In a few lines: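 RECQ1T1 50 nM; forked duplex (20 bp + 30-nt ss tails) 200 nM, ATP 2 mM final; pH 8.0, 2 mM MgCl2, 2.5 ug/ml poly(dI-dC); 15 min compound preincubation; discontinuous kinetic read over 2 h at RT.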

For assay [5], the target named is M-phase phosphoprotein 8 (Homo sapiens) (UniProt Q99549). The assay can be described thus: qHTS Validation Assay for Inhibitors for MPP8 Chromodomain Interactions with Methylated Histone Tails (AID 488949). Further: top concentration of the series differs between compounds; on the % scale 0 is the no-effect control and ±100 the full control effect; nearly all actives have a fitted effect of over 55% in size. In a few lines:
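MPP8 (50 nM) was pre-bound to 50 nM biotinylated H3(1-18)K9me3 peptide in PBS pH 7.4 with 0.01% Tween-20. Compounds were then added for 30 min at room temperature, and complex disruption was read by AlphaScreen with streptavidin donor and nickel-chelate acceptor beads.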

Assay [6] concerns the target Methanococcus maripaludis chaperonin (MmCpn) (UniProt Q6LX38). The assay can be described thus: High-Throughput Screening for Modulators of Cytosolic Chaperonin Activity: MmCpn Primary Screen (AID 488978).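 Further: 50 nM MmCpn enzyme hydrolysing 30 µM ATP at 37 °C; 0% is about no effect.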 In a few lines:
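MmCpn at 50 nM final was preincubated 5 min at RT with compound. ATP was then added at 30 uM final for 10 min at 37 C. ADP formed was detected by Transcreener HTRF (665/590 nm).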

The target of assay [7] is T1, Hexokinase-4 (Homo sapiens) + Glucokinase regulatory protein (Homo sapiens) (UniProt P35557+Q14397). The assay can be described thus: qHTS assay for inhibitors of recombinant human GCK-GKRP interaction: Diaphorase-coupled assay (AID 743205). In outline:
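Compounds pre-incubated 20 min with substrate, then 10 nM GST-GCK with 10 nM FLAG-GKRP added. GCK activity coupled via G6PDH and diaphorase to resorufin (5 mM glucose, 0.4 mM ATP, 0.15 mM NADP+, pH 7.6), read kinetically over 30 minutes at Ex 525/Em 590 nm.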

Assay [8] concerns the target T1, Hexokinase-4 (Homo sapiens) + Glucokinase regulatory protein (Homo sapiens). The assay can be described thus: qHTS assay for inhibitors of recombinant human GCK-GKRP interaction: ADP-Glo assay (AID 743206).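 Further: plate controls were DMSO plus enzyme for no effect and no enzyme for full effect.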 In a few lines: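 Pin-transferred compounds meet a 15 nM GST-GCK/15 nM FLAG-GKRP/2 uM S6P mix (dispense concentrations). ATP is then added to 0.4 mM final with 5 mM glucose, and the reaction runs 60 min at room temperature. ADP is quantified luminescently.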

Assay [9] shares this target. The assay can be described thus: qHTS assay for inhibitors of recombinant human GCK-GKRP interaction: HTRF assay (AID 743207).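 Further: 0% = DMSO with GCK present and -100% = DMSO wells lacking GCK.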 In outline:
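HTRF binding of 5 nM GST-GCK and 5 nM FLAG-GKRP with 2 uM S6P in pH 7.1 Hepes buffer (MgCl2, KCl, DTT, Tween 20, BSA). Anti-FLAG XL665 and anti-GST donor added, 60 min at room temperature; 665/615 nm read, normalized to with- and without-GCK controls.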

Assay [10] has as its target Parathyroid hormone/parathyroid hormone-related peptide receptor (Homo sapiens) (UniProt Q03431). The assay can be described thus: qHTS for PTHR1 Agonists: Optimization Screen against the NCGC LOPAC library (AID 1347079).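 Further: GloSensor cAMP luminescence in HEK-293 GP2 cells expressing human PTHR1 with IBMX; 0% is about no effect.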 In outline: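 HEK-293 GP2 cells, PTHR1 + GloSensor cAMP; 3000 cells/well, o/n. Luciferin + IBMX 0.5mM each (stock), 1 hr 37C. Cpd titration, 1 hr 37C. Lum after 15 min RT. Ctrl M-PTH(1-15) top 10uM.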

Assay [11] addresses N-terminal Xaa-Pro-Lys N-methyltransferase 1 (Homo sapiens) (UniProt Q9BV86). The assay can be described thus: qHTS Assay for Inhibitors of N-terminal methyltransferase 1 (NTMT1): LOPAC validation of the NTMT1 SAHH-coupled ThioGlo3 Assay (AID 1347143).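 Further: SAH from peptide methylation measured as thiol fluorescence via SAHH coupling and ThioGlo3; on the % scale 0 is the no-effect control and ±100 the full control effect; nearly all actives have a fitted effect of over 70% in size.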 In a few lines: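 In this qHTS pilot against the LOPAC set, 125nM NTMT1 met compounds tested at multiple concentrations, and fluorescence was normalized to background.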

For assay [12], the system named is Zika virus NS2B-NS3 protease (unlinked). The assay can be described thus: Optimization of GU AMC qHTS for Zika virus inhibitors: Unlinked NS2B-NS3 protease assay (AID 1347151). Further: series mostly up to about 52 µM; nearly all actives have a fitted effect of over 80% in size. In outline:
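Noncovalent NS2B hydrophilic domain–NS3 protease complex (25 nM final) in 10 mM Tris-HCl pH 8.0, 0.01% Tween 20; AMC substrate, room temperature 15 min (~20% conversion); fluorescence change normalized, 4-parameter Hill fit.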

Assay [13] deals with Zika virus NS2B-NS3 protease. The assay can be described thus: Primary screen GU AMC qHTS for Zika virus inhibitors (AID 1347154). Further: nearly all actives have a fitted effect of over 70% in size. In outline:
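Unlinked Zika NS2B hydrophilic domain/NS3 protease domain noncovalent complex (25 nM final) in 10 mM Tris-HCl pH 8.0, 0.01% Tween 20, with AMC peptide substrate. Fluorescence (ex 340, em 450 nm) change over 15 min, room temperature; percent inhibition fitted to 4-parameter Hill equation.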

Assay [14] deals with Zika virus NS2B-NS3 protease (unlinked complex). The assay can be described thus: Primary screen GU Rhodamine qHTS for Zika virus inhibitors: Unlinked NS2B-NS3 protease assay (AID 1347159). Further: on the % scale 0 is the no-effect control and ±100 the full control effect; nearly all actives have a fitted effect of over 60% in size. In outline: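 Unlinked NS2B/NS3, 25 nM; Rhod110 peptide, 1.5 microM; compounds, up to 114 microM. Reaction run 15 min at RT in 10 mM Tris-HCl pH 8.0, 0.01% Tween 20; kinetic fluorescence change fitted with a 4-parameter Hill model.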

The test system of assay [15] is Zika virus NS2B-NS3 protease (linked construct). The assay can be described thus: Primary screen NINDS Rhodamine qHTS for Zika virus inhibitors (AID 1347160). Further: on the % scale 0 is the no-effect control and ±100 the full control effect; nearly all actives have a fitted effect of over 55% in size. In a few lines: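 Single-chain NS2B-NS3 protease, 25 nM, pH 8.0; compounds preincubated 15 min. Activity: Rhodamine110 release from 1.5 microM substrate over 15 min, room temperature, data fitted to 4-parameter Hill.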

The target in assay [16] is Lysine-specific demethylase 5B (Homo sapiens) (UniProt Q9UGL1). The assay can be described thus: Optimization screen for KDM5B Histone Demethylases FDH coupled qHTS against the LOPAC library (AID 1347166). Further: 0% is about no effect. In a few lines:
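KDM5BDeltaAP (200nM final) in 50mM HEPES pH 7.5, 0.01% Tween-20 was preincubated with compound for 10 min at room temperature. A substrate mix of 12.5uM H3K4Me3, 25uM a-ketoglutarate, ascorbate, Fe2+, NAD+ and formaldehyde dehydrogenase was then added. NADH fluorescence (340/450 nm) was read initially and after 30 min.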

For assay [17], the target named is Single-stranded DNA cytosine deaminase (Homo sapiens) (UniProt Q9GZX7). The assay can be described thus: Validation qHTS assay for inhibitors of Activation Induced Cytidine Deaminase (AID): AID signal (AID 1347429). Further: on the % scale 0 is the no-effect control and ±100 the full control effect. In a few lines: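 Compounds (final up to 114 uM) preincubated with AID plus UDG; 250 nM DJC20/DJC23 substrate mix (4x stock) added, 4 hr at room temperature, then NaOH, 30 min. Read 1 fluorescence at 540 nm excitation, 590 nm emission.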
Sequence of Single-stranded DNA cytosine deaminase (Homo sapiens) (Q9GZX7 whole entry, looked up): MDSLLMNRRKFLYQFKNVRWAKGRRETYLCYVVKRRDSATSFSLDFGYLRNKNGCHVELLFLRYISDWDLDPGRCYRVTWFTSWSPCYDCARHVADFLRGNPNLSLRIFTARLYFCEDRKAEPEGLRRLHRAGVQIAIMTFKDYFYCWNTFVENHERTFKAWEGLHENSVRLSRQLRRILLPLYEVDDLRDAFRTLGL

A short description of assay [18]: Primary qHTS for inhibitors of La Crosse Virus (LACV) - induced cell death in SH-SY5Y cells (AID 1508616).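 Further: top concentration of the series differs between compounds; 0% = infected DMSO wells and 100% = uninfected DMSO wells; higher means more rescue of cells from virus-induced death.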 In outline: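 Rescue of virus-induced death was read as ATPLite luminescence after 6 days at 37C, scaled between DMSO wells with LACV and without virus. Cells were SH-SY5Y, 6000/well, infected at 0.01 MOI after compound addition.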
The next assay deals with Papain (Carica papaya) (UniProt P00784). The assay can be described thus: Primary qHTS assay for inhibitors of the protease papain (AID 1645873).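 Further: papain turnover of Z-FR-AMC read as the AMC fluorescence gain over 10 min; series mostly up to about 50 µM; on the % scale 0 is the no-effect control and ±100 the full control effect.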
Sequence of Papain (Carica papaya) (P00784 whole entry, looked up): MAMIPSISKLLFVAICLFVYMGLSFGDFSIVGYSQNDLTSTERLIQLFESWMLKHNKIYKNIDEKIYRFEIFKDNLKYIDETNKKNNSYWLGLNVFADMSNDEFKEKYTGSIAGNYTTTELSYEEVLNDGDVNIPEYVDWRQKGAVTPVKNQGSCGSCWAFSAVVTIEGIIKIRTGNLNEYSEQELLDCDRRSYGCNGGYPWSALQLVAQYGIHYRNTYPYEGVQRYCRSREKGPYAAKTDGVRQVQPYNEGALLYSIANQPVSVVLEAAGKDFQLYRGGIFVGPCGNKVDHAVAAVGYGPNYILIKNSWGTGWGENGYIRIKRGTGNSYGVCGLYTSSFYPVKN
In assay [19] the target is Rap guanine nucleotide exchange factor 4 (Homo sapiens) (UniProt Q8WZA2). The assay can be described thus: Confirmatory qHTS for antagonist of cAMP-regulated guanine nucleotide exchange factor 4 (EPAC2) (AID 1645885). Further: potency means the concentration at half of the fitted maximal effect; nearly all actives have a fitted effect of over 25% in size.
Assay [20] deals with Glutathione peroxidase 1 (Homo sapiens) (UniProt P07203). The assay can be described thus: Primary qHTS Assay for Inhibitors of Recombinant Selenoprotein Glutathione Peroxidase 1 (GPX1) (AID 1845191). Further: nearly all actives have a fitted effect of over 65% in size. In outline:
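GPX1 10 nM, GR 100 nM, GSH 1 mM, NADPH 0.5 mM, CHP 0.5 mM (final). 30-min cpd preincubation, RT. Ex340/Em450 read t=0, t=15 min.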

The target in assay [21] is Phospholipid hydroperoxide glutathione peroxidase GPX4 (Homo sapiens) (UniProt P36969). The assay can be described thus: Primary qHTS Assay for Inhibitors of Recombinant Selenoprotein Glutathione Peroxidase 4 (GPX4) (AID 1845192). Further: series mostly up to about 50 µM; on the % scale 0 is the no-effect control and ±100 the full control effect; nearly all actives have a fitted effect of over 65% in size. As to conditions: outcome: dose series up to 50 µM unless noted. In a few lines:
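qHTS, GR-coupled: GPX4 200 nM + cpd 30 min RT → GSH 1 mM, NADPH 0.5 mM, GR 100 nM → CHP 0.5 mM start; fluor 340/450 at t0 and t15 min; no-enzyme wells as control.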

Assay [22] addresses Luciferin 4-monooxygenase (Photinus pyralis) (UniProt P08659). The assay can be described thus: Primary firefly luciferase (FLuc) qHTS assay for identification of artifact compounds. (AID 1845220). Further: nearly all actives have a fitted effect of over 60% in size. In a few lines: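 qHTS, 15 min compound preincubation with substrate (10 uM luciferin, 10 uM ATP) at RT, then 10 nM FLuc; 5 min; luminescence; % inhibition vs no-enzyme/DMSO controls, 4-parameter Hill fit.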

Assay [23] can be described thus: Primary fluorescence-based thiol-reactive (MSTI) qHTS assay for identification of artifact compounds. (AID 1845221).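 Further: series mostly up to about 54 µM; thiol-reactive compounds lower the probe fluorescence signal; nearly all actives have a fitted effect of over 65% in size.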 In outline:
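Reactivity toward the thiol probe MSTI (4 uM) is scored by fluorescence at Ex/Em 525/598 nm after 1 h at room temperature. Acetyl-MSTI and MSTI define the activity scale.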

Assay [24] in a line: Primary redox qHTS assay for identification of artifact compounds. (AID 1845223).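 Further: 0% = DMSO and 100% = reference compound.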 In outline: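 Redox-cycling detection via DTT (250 uM final) oxidation coupled to Amplex Red (25 uM)/HRP (250 mU/mL) in HBSS. 15 min preincubation plus 30 min after DTT, room temperature. Ex/Em 525/598 nm; 4-parameter Hill fit against DMSO and 10 uM DA3003.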
Assay [25] in a line: qHTS drug screen for cell cycle checkpoint inhibitors in PARPi-resistant BRCA-mutant ovarian cancer cell lines. (AID 1963452; calls by dose curve). The conditions noted are these: PEO1/OlaR viability, CellTiter-Glo luminescence, 96 h, stronger effect = lower value. In outline: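 PEO1, PEO4 and PEO1/OlaR ovarian cancer cells, 600 per well, exposed 96 h at 37C to a dilution series. Viability read by CellTiter-Glo luminescence, normalized to DMSO and empty wells; activity summarized as Z-AUC.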

Inconclusive results are not listed. Activity calls are given as the source filed them. Unless noted, the call rests on the fitted dose curve; in most records, active means well fitted curve in the direction sought with a large enough effect; inconclusive means small, poorly fitted or top-dose-only effect, or another doubt; inactive means no such curve, though single readings can be large; an effect the other way counts as inactive or inconclusive.

Sequence of Glutathione peroxidase 1 (Homo sapiens) (P07203 whole entry, looked up): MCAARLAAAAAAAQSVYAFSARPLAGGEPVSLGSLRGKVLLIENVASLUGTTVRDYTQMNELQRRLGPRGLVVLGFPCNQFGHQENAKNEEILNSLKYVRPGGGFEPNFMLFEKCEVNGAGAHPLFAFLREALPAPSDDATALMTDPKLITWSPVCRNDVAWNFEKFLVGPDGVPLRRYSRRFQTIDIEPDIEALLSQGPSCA
Sequence of Phospholipid hydroperoxide glutathione peroxidase GPX4 (Homo sapiens) (P36969 whole entry, looked up): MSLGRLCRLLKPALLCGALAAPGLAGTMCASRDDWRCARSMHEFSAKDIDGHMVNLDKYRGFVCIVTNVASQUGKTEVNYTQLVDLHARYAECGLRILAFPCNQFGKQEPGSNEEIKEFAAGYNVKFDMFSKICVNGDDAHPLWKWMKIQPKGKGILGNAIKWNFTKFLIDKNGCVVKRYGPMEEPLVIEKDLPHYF
T1 sequence (P35557 whole entry, looked up): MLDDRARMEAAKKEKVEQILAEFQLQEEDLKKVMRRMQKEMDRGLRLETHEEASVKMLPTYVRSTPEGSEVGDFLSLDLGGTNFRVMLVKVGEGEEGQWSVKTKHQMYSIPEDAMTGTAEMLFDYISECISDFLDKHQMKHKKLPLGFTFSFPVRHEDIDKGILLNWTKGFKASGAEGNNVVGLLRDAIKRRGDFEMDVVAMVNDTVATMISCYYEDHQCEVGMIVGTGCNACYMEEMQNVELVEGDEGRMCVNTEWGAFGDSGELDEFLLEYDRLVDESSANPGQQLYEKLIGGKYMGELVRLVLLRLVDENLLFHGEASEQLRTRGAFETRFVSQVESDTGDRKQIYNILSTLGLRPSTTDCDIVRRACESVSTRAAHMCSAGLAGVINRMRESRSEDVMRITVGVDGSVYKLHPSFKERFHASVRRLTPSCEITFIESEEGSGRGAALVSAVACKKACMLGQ
T1 sequence (Q14397 whole entry, looked up): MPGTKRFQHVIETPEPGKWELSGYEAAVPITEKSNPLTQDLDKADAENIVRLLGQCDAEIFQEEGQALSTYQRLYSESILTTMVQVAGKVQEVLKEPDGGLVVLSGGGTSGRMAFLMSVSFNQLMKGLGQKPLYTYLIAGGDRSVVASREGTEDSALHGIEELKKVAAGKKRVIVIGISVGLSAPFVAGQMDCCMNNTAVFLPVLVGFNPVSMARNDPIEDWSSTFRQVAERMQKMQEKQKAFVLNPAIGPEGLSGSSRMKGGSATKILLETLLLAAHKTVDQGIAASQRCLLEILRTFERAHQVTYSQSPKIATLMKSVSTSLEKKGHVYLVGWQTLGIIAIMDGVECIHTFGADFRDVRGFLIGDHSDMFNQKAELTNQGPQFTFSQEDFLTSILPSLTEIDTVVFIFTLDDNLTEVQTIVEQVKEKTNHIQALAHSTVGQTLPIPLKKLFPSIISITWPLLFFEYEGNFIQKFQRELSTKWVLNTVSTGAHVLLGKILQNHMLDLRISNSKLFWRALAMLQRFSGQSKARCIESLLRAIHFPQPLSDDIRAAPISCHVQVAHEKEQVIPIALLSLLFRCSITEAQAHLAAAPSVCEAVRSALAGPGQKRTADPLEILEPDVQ
Sequence of M-phase phosphoprotein 8 (Homo sapiens) (Q99549 whole entry, looked up): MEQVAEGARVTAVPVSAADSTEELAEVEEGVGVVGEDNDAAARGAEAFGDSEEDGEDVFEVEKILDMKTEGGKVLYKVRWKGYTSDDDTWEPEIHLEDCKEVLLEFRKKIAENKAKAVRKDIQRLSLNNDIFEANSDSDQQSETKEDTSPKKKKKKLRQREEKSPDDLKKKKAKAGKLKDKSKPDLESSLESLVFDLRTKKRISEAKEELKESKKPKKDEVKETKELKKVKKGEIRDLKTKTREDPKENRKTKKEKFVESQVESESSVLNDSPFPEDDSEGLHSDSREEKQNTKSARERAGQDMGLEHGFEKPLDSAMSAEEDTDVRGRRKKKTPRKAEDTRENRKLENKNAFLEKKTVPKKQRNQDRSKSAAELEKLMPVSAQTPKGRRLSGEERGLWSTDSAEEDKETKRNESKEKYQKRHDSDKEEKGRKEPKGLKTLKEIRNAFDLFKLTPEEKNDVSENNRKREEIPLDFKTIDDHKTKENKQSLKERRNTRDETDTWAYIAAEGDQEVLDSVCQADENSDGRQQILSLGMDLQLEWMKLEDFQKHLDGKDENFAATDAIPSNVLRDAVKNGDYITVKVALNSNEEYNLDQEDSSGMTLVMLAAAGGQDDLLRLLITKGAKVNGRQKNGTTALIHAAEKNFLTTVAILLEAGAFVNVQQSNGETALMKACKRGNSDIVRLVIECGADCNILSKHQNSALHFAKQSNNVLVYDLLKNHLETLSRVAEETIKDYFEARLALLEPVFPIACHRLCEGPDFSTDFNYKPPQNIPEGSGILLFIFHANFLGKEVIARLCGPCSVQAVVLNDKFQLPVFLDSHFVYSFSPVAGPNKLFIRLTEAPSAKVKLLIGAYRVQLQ
Sequence of Methanococcus maripaludis chaperonin (MmCpn) (Q6LX38 1-543): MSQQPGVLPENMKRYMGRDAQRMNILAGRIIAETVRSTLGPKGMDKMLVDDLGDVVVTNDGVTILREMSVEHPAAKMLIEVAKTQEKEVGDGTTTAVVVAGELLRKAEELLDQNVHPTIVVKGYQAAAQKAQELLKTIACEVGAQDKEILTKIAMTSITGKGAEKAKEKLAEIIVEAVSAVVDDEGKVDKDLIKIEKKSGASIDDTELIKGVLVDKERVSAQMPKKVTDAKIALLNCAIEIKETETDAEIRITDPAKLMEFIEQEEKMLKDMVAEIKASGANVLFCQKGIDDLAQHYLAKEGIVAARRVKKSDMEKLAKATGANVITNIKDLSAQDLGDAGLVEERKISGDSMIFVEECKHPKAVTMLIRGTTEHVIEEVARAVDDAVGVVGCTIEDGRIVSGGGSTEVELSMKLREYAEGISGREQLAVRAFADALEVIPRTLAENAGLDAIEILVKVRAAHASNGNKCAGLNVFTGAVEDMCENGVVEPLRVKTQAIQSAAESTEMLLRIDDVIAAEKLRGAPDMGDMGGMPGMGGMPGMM
Sequence of Lysine-specific demethylase 5B (Homo sapiens) (Q9UGL1 whole entry, looked up): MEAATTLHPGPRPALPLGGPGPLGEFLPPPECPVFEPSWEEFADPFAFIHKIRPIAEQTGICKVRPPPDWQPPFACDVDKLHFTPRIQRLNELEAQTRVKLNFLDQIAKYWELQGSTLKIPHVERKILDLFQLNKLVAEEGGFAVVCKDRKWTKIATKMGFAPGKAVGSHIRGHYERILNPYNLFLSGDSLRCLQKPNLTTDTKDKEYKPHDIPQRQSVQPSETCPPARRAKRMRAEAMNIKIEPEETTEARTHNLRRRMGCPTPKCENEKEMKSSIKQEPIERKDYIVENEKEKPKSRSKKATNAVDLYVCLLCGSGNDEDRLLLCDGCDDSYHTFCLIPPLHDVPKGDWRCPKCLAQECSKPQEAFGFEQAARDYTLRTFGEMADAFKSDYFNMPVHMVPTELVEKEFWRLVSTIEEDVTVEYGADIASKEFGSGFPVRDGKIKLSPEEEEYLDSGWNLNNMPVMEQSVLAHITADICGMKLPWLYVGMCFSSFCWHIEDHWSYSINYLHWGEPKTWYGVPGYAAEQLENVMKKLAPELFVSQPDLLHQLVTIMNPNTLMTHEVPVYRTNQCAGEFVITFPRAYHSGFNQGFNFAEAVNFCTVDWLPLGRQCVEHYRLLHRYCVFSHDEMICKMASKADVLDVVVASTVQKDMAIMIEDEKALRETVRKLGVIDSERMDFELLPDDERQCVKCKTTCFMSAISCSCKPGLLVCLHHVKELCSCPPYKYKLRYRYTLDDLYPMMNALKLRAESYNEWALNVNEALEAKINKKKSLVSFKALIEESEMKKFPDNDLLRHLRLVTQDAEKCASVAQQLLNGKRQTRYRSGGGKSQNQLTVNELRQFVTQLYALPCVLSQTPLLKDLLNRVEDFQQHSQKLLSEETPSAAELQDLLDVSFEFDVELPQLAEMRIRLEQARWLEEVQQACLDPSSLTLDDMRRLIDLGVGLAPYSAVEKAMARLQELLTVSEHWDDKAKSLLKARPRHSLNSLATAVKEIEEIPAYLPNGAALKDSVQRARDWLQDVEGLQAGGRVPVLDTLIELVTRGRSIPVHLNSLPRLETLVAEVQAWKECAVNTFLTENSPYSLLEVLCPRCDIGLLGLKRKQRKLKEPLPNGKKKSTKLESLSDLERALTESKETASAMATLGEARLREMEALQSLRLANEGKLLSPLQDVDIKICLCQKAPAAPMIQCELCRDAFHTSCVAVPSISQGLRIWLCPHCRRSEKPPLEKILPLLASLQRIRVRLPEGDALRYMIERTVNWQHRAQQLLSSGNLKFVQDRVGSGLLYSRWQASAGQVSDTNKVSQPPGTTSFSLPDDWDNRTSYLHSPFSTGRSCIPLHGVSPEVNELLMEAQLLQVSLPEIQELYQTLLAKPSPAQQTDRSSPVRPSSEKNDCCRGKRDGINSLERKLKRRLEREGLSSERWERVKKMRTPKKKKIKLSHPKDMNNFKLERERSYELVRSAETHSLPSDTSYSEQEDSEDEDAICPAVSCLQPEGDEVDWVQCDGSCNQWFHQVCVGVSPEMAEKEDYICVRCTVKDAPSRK

Take `COc1ccc2c(c1)[C@@]1(OCCC=C[C@@H]1C)C(=O)N2Cc1ccccc1C(F)(F)F`: the Potency result in assay [1] and in assay [2] was “inactive” in each case.
`C/C=C/CC(C)C(O)C1C(=O)NC(CC)C(=O)N(C)CC(=O)N(C)C(CC(C)C)C(=O)NC(C(C)C)C(=O)N(C)C(CC(C)C)C(=O)NC(C)C(=O)NC(C)C(=O)N(C)C(CC(C)C)C(=O)N(C)C(CC(C)C)C(=O)N(C)C(C(C)C)C(=O)N1C` (stereo not drawn): the molecule was classed as inactive in assay [3], in [6], in [7], in assay [8], in assay [9] and in assay [10]. In addition, the outcome in assay [16] and in assay [18] was inactive. The Potency result in assay [4], in assay [5], in assay [11], in assay [12], in assay [13] and in [14] was “inactive” in each case. For the same molecule, the Potency entry (in [15]; in assay [17]; with Papain (Carica papaya); in assay [20]; in assay [21]; in assay [22]) was “inactive” in each case. The Potency entry in assay [23] and in [24] was “inactive” throughout. Also, the Potency in assay [19] is 7.84 µM (active). Further, the figures for the Z-AUC in assay [25], in assay [25] (measured here: PEO1 parental Z-AUC) and in assay [25] (measured here: PEO4 Z-AUC) were -0.474 (inactive), 0.643 and 0.0499, respectively.

The values above are taken from PubChem BioAssay (NCATS).
